The supplement of paper PMC4466140

How the values were obtained:
Test in all cases: SPOT peptide array binding signal intensity (averaged, normalized) (arbitrary units (background-subtracted, floor 0; scale differs between SH3 domains)); higher = stronger binding of the SH3 domain to the peptide
AgAbp1 = target: AgAbp1
Experimental: (§1)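 GST-tagged SH3 domains from S. cerevisiae (Sc), A. gossypii (Ag), C. albicans (Ca) and S. pombe (Sp) were incubated at 10 ug/ml overnight at 4 C on cellulose SPOT membranes carrying 292 synthetic 15-mer peptides mined from the S. cerevisiae proteome (cysteines replaced by serines). Binding was detected with anti-GST antibody, HRP secondary and chemiluminescence, quantified with Genespotter, and reported as normalized spot intensities averaged over biological replicates.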

AgBbc1 = target: AgBbc1
Experimental: as §1

AgBem1-D1 = target: AgBem1-D1
Experimental: as §1

AgBzz1-D1 = target: AgBzz1-D1
Experimental: as §1

AgBzz1-D2 = target: AgBzz1-D2
Experimental: as §1

AgCyk3 = target: AgCyk3
Experimental: as §1

AgFus1 = target: AgFus1
Experimental: as §1

AgHof1 = target: AgHof1
Experimental: as §1

AgHse1 = target: AgHse1
Experimental: as §1

AgLsb1 = target: AgLsb1
Experimental: as §1

AgLsb4 = target: AgLsb4
Experimental: as §1

AgMyo5 = target: AgMyo5
Experimental: as §1

AgNbp2 = target: AgNbp2
Experimental: as §1

AgRvs167 = target: AgRvs167
Experimental: as §1

AgSho1 = target: AgSho1
Experimental: as §1

AgSla1-D1-D2 = target: AgSla1-D1-D2
Experimental: as §1

AgSla1-D3 = target: AgSla1-D3
Experimental: as §1

CaAbp1-D1 = target: CaAbp1-D1
Experimental: as §1

CaAbp1-D2 = target: CaAbp1-D2
Experimental: as §1

CaBbc1 = target: CaBbc1
Experimental: as §1

CaBem1-D1 = target: CaBem1-D1
Experimental: as §1

CaBzz1-D1 = target: CaBzz1-D1
Experimental: as §1

CaBzz1-D2 = target: CaBzz1-D2
Experimental: as §1

CaCyk3 = target: CaCyk3
Experimental: as §1

CaFus1 = target: CaFus1
Experimental: as §1

CaHof1 = target: CaHof1
Experimental: as §1

CaHse1 = target: CaHse1
Experimental: as §1

CaLsb1 = target: CaLsb1
Experimental: as §1

CaLsb4 = target: CaLsb4
Experimental: as §1

CaMyo5 = target: CaMyo5
Experimental: as §1

CaNbp2 = target: CaNbp2
Experimental: as §1

CaRvs167 = target: CaRvs167
Experimental: as §1

CaRvs167-3 = target: CaRvs167-3
Experimental: as §1

CaSho1 = target: CaSho1
Experimental: as §1

CaSla1-D1-D2 = target: CaSla1-D1-D2
Experimental: as §1

CaSla1-D3 = target: CaSla1-D3
Experimental: as §1

ScAbp1 = target: ScAbp1
Experimental: as §1

ScBbc1 = target: ScBbc1
Experimental: as §1

ScBem1-D1 = target: ScBem1-D1
Experimental: as §1

ScBzz1-D1 = target: ScBzz1-D1
Experimental: as §1

ScBzz1-D2 = target: ScBzz1-D2
Experimental: as §1

ScCyk3 = target: ScCyk3
Experimental: as §1

ScFus1 = target: ScFus1
Experimental: as §1

ScHof1 = target: ScHof1
Experimental: as §1

ScHse1 = target: ScHse1
Experimental: as §1

ScLsb1 = target: ScLsb1
Experimental: as §1

ScLsb2 = target: ScLsb2
Experimental: as §1

ScLsb3 = target: ScLsb3
Experimental: as §1

ScLsb4 = target: ScLsb4
Experimental: as §1

ScMyo3 = target: ScMyo3
Experimental: as §1

ScMyo5 = target: ScMyo5
Experimental: as §1

ScNbp2 = target: ScNbp2
Experimental: as §1

ScPex13 = target: ScPex13
Experimental: as §1

ScRvs167 = target: ScRvs167
Experimental: as §1

ScSho1 = target: ScSho1
Experimental: as §1

ScSla1-D1-D2 = target: ScSla1-D1-D2
Experimental: as §1

ScSla1-D3 = target: ScSla1-D3
Experimental: as §1

SpAbp1-D1 = target: SpAbp1-D1
Experimental: as §1

SpBbc1 = target: SpBbc1
Experimental: as §1

SpBzz1-D1 = target: SpBzz1-D1
Experimental: as §1

SpBzz1-D2 = target: SpBzz1-D2
Experimental: as §1

SpCyk3 = target: SpCyk3
Experimental: as §1

SpHof1 = target: SpHof1
Experimental: as §1

SpHof1-2 = target: SpHof1-2
Experimental: as §1

SpHof1-3 = target: SpHof1-3
Experimental: as §1

SpHse1 = target: SpHse1
Experimental: as §1

SpLsb1 = target: SpLsb1
Experimental: as §1

SpLsb4 = target: SpLsb4
Experimental: as §1

SpMyo1 = target: SpMyo1
Experimental: as §1

SpNbp2 = target: SpNbp2
Experimental: as §1

SpPex13 = target: SpPex13
Experimental: as §1

SpRvs167 = target: SpRvs167
Experimental: as §1

SpSla1-D1-D2 = target: SpSla1-D1-D2
Experimental: as §1

SpSla1-D3 = target: SpSla1-D3
Experimental: as §1

## RRSKSLPITPKSIFN
AgAbp1
  SPOT peptide array binding signal intensity: 47
AgBbc1
  SPOT peptide array binding signal intensity: 30.8
AgBem1-D1
  SPOT peptide array binding signal intensity: 374
AgBzz1-D1
  SPOT peptide array binding signal intensity: 59
AgBzz1-D2
  SPOT peptide array binding signal intensity: 25
AgCyk3
  SPOT peptide array binding signal intensity: 6.5
AgFus1
  SPOT peptide array binding signal intensity: 79.5
AgHof1
  SPOT peptide array binding signal intensity: 125
AgHse1
  SPOT peptide array binding signal intensity: 306
AgLsb1
  SPOT peptide array binding signal intensity: 1.5
AgLsb4
  SPOT peptide array binding signal intensity: 78.5
AgMyo5
  SPOT peptide array binding signal intensity: 0.5
AgNbp2
  SPOT peptide array binding signal intensity: 27
AgRvs167
  SPOT peptide array binding signal intensity: 0.667
AgSho1
  SPOT peptide array binding signal intensity: 2230
AgSla1-D1-D2
  SPOT peptide array binding signal intensity: 350
AgSla1-D3
  SPOT peptide array binding signal intensity: ≤ 0
CaAbp1-D1
  SPOT peptide array binding signal intensity: 144
CaAbp1-D2
  SPOT peptide array binding signal intensity: 310
CaBbc1
  SPOT peptide array binding signal intensity: 103
CaBem1-D1
  SPOT peptide array binding signal intensity: 55
CaBzz1-D1
  SPOT peptide array binding signal intensity: 146
CaBzz1-D2
  SPOT peptide array binding signal intensity: 61
CaCyk3
  SPOT peptide array binding signal intensity: 13.5
CaFus1
  SPOT peptide array binding signal intensity: 368
CaHof1
  SPOT peptide array binding signal intensity: 1
CaHse1
  SPOT peptide array binding signal intensity: 1
CaLsb1
  SPOT peptide array binding signal intensity: 1
CaLsb4
  SPOT peptide array binding signal intensity: 57
CaMyo5
  SPOT peptide array binding signal intensity: 3
CaNbp2
  SPOT peptide array binding signal intensity: 128
CaRvs167
  SPOT peptide array binding signal intensity: 2.33
CaRvs167-3
  SPOT peptide array binding signal intensity: 8.25
CaSho1
  SPOT peptide array binding signal intensity: 353
CaSla1-D1-D2
  SPOT peptide array binding signal intensity: 1140
CaSla1-D3
  SPOT peptide array binding signal intensity: 0.5
ScAbp1
  SPOT peptide array binding signal intensity: 84
ScBbc1
  SPOT peptide array binding signal intensity: 11
ScBem1-D1
  SPOT peptide array binding signal intensity: 88
ScBzz1-D1
  SPOT peptide array binding signal intensity: 31
ScBzz1-D2
  SPOT peptide array binding signal intensity: 12.5
ScCyk3
  SPOT peptide array binding signal intensity: 54
ScFus1
  SPOT peptide array binding signal intensity: 47.5
ScHof1
  SPOT peptide array binding signal intensity: ≤ 0
ScHse1
  SPOT peptide array binding signal intensity: 420
ScLsb1
  SPOT peptide array binding signal intensity: 2.5
ScLsb2
  SPOT peptide array binding signal intensity: 1
ScLsb3
  SPOT peptide array binding signal intensity: ≤ 0
ScLsb4
  SPOT peptide array binding signal intensity: 8
ScMyo3
  SPOT peptide array binding signal intensity: 8.5
ScMyo5
  SPOT peptide array binding signal intensity: 2
ScNbp2
  SPOT peptide array binding signal intensity: 47
ScPex13
  SPOT peptide array binding signal intensity: ≤ 0
ScRvs167
  SPOT peptide array binding signal intensity: 0.333
ScSho1
  SPOT peptide array binding signal intensity: 4000
ScSla1-D1-D2
  SPOT peptide array binding signal intensity: 2340
ScSla1-D3
  SPOT peptide array binding signal intensity: 54
SpAbp1-D1
  SPOT peptide array binding signal intensity: 205
SpBbc1
  SPOT peptide array binding signal intensity: 1.5
SpBzz1-D1
  SPOT peptide array binding signal intensity: 204
SpBzz1-D2
  SPOT peptide array binding signal intensity: ≤ 0
SpCyk3
  SPOT peptide array binding signal intensity: 3
SpHof1
  SPOT peptide array binding signal intensity: 2190
SpHof1-2
  SPOT peptide array binding signal intensity: 1340
SpHof1-3
  SPOT peptide array binding signal intensity: 1120
SpHse1
  SPOT peptide array binding signal intensity: 216
SpLsb1
  SPOT peptide array binding signal intensity: ≤ 0
SpLsb4
  SPOT peptide array binding signal intensity: 64.5
SpMyo1
  SPOT peptide array binding signal intensity: 24.8
SpNbp2
  SPOT peptide array binding signal intensity: 39.5
SpPex13
  SPOT peptide array binding signal intensity: 5
SpRvs167
  SPOT peptide array binding signal intensity: 4.33
SpSla1-D1-D2
  SPOT peptide array binding signal intensity: 1130
SpSla1-D3
  SPOT peptide array binding signal intensity: ≤ 0
